The campaign covered roughly 340,000 compounds. About 8,500 (2.5%) were called active. The full list was thinned out, with actives kept by preference. Unmarked numbers belong to inactive results.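 How the source made its calls: active means melting temperature shift of at least 10% of the positive control shift, at one fixed dose; inactive means the rest.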
These compounds were tested on Glutamate receptor ionotropic, NMDA 3A (GRIN3A) ligand-binding domain (assay: NR3A LBD thermal stabilization by compounds – biophysical, differential scanning fluorimetry, uHTS, primary screen (AID 1259313)). Settings: at 25 µM, hits give high values, 0% = protein alone, 100% = glycine-bound protein.

| Compound | Tm shift relative to glycine control |
| --- | --- |
| COc1cccc(Nc2nc(N)c([N+](=O)[O-])c(NCc3ccco3)n2)c1 | -10.5% |
| CN(CC(=O)Nc1ccccc1F)CC(=O)Nc1ccccc1Br | -1.08% |
| COc1cc(NC(=O)c2cncc(-c3ccc(C#N)cc3)c2)cc(C(=O)Nc2cccc(C(F)(F)F)c2)c1 | -1.27% |
| CN(C)N=Nc1ccc2nc[nH]c2c1 | -1.21% |
| COc1ccc(Br)cc1C(=O)Nc1cccc(C)c1C | -2.13% |
| CCOC(=O)C(=Cc1ccccc1OC)C(=O)OCC | 0.09% |
| O=C(Nc1ccc(NC(=O)c2ccc3c(c2)OCO3)cc1)c1cccc(Cl)c1 | 4.36% |
| Fc1ccc2nc(Nc3nc4c(s3)CCCC4)sc2c1 | -1.71% |
| O=C1COc2ccc(NC(=O)N3CCN(c4ccc(F)cc4)CC3)cc2N1 | -1.31% |
| CC(/C=N/NC(=O)c1cc(-c2ccc3ccccc3c2)n[nH]1)=C\c1ccco1 | 16.4% (active) |
| CC(=O)Nc1ccc(S(=O)(=O)NC(C)C(=O)OCC(=O)NC2CCCC2)cc1 (configuration not stated) | 0.79% |
| COc1cc(OC)c(S(=O)(=O)Nc2ccccc2C(=O)O)cc1S(=O)(=O)Nc1ccccc1C(=O)O | 5.12% |
| NC(=O)CSc1c[nH]c2ccccc12 | 0.83% |
| Cc1cc(C)nc(-n2nc(C)cc2NC(=O)c2ccc(F)cc2F)n1 | -2.66% |
| CC(NC(=O)c1ccccc1)C(=O)OCC(=O)Nc1cccc(S(=O)(=O)N2CCCC2)c1 (configuration not stated) | -1.26% |
| O=C(Nc1ccccc1-c1ccccc1)c1ccccc1[N+](=O)[O-] | -0.71% |
| CCCCCCC(=O)Nc1nc(C)c(-c2csc(Nc3cccc(OC)c3)n2)s1 | 4.39% |
| Cc1ccc(C(=O)Nc2ccccc2-c2ccccc2)cc1S(=O)(=O)Nc1ccccc1 | 9.58% |
| COc1cc(NC(=O)COc2ccccc2Cl)ccc1NC(=O)C(C)C | -1.36% |
| COc1ccccc1C(=O)NC(=S)Nc1ccccc1N1CCCCC1 | -4.34% |
| O=C(C1CC1)N1CCN=C1SCc1ccc(Cl)cc1 | 11.7% (active) |
| O=C1C(=O)N(CCCN2CCOCC2)C(c2ccc([N+](=O)[O-])cc2)/C1=C(\O)c1ccc2c(c1)OCCO2 (configuration not stated) | 0% |
| O=C(NNC(=O)c1ccc2ccccc2c1)c1ccc(Cl)cc1 | -1.56% |
| CN(NC(=O)c1ccccc1)c1nc2ccccc2nc1C(F)(F)F | 11.4% (active) |

| Compound | Tm shift relative to glycine control |
| --- | --- |
| COCc1nc2ccccc2n1Cc1ccccc1Br | -1.6% |
| O=C(N[C@@H](Cc1c[nH]c2ccccc12)C(=O)O)OCC1c2ccccc2-c2ccccc21 | 19.5% (active) |
| CN(CCc1ccccn1)C1CCCN(S(=O)(=O)c2ccccc2Cl)C1 (configuration not stated) | -1.11% |
| Cc1ccc2cc(C)c(N3CCC(C)CC3)nc2c1 | 3.71% |
| CCNS(=O)(=O)c1ccc(NC(=O)Nc2cccc(C(F)(F)F)c2)cc1 | 38.8% (active) |
| NS(=O)(=O)c1ccc(CCNc2nc(C(F)(F)F)nc3ccccc23)cc1 | -7.08% |
| COc1cccc(NS(=O)(=O)c2ccc(-c3coc(C)n3)cc2)c1 | -0.18% |
| c1ccc(C(=NNc2nc3ccccc3s2)c2ccccn2)cc1 | -7.5% |
| Cc1cc(NC(=O)CN2C(=O)NC(CCc3ccccc3)C2=O)no1 (configuration not stated) | 0% |
| Cc1ccc(N=C2NC(=O)/C(=C/C=C/c3ccco3)S2)cc1C | 9.42% |
| O=C(/C=C/Sc1ncn[nH]1)c1ccc(Cl)cc1 | -1.06% |
| COC(=O)C1=C(C)N(C)C(=S)NC1c1ccccc1 (configuration not stated) | 1.46% |
| O=C(CN1CCOc2ccccc21)N1CCC(Cc2ccccc2)CC1 | -1.44% |
| CN(CC(=O)Nc1ccc(OC(F)F)cc1)S(=O)(=O)/C=C/c1ccccc1 | -9.87% |
| CC(=O)Nc1ccc(Nc2cc(C)nc(Nc3ccc(NC(C)=O)cc3)n2)cc1 | -4.37% |
| COC(=O)c1c(NC(C)=O)sc(C(=O)Nc2ccccc2OC)c1C | -3.42% |
| COc1ccc(C(=O)Nc2cccc(NC(=O)c3ccc(OC)cc3OC)n2)c(OC)c1 | 3.62% |
| COc1cc(C(=O)NCC(=O)N2CC=C(c3ccccc3)CC2)cc(OC)c1OC | 0.85% |
| COc1ccc(CC(=O)Nc2c(C(N)=O)oc3ccccc23)cc1 | 16.1% (active) |
| O=C(Nc1ccc(Sc2ccc(Br)cc2)cc1)c1ccco1 | 11.6% (active) |
| CCOC(=O)C1(Cc2cccc(OC)c2)CCCN(S(=O)(=O)c2cccnc2)C1 (configuration not stated) | 0.32% |
| Cn1c(N)c(C(=O)COC(=O)c2ccc3ccccc3c2)c(=O)n(C)c1=O | -3.76% |
| COc1ccccc1CC(=O)Nc1ccc([N+](=O)[O-])cc1OC | 10.2% (active) |
